Compounds without any hit were thinned out: in the full panel of roughly 79,000, 15% have a hit. The source made the active and inactive calls. Rule as the data show it: active = growth inhibition above about 70%; inactive = the rest.
How the values were obtained:
[1] = NCI Yeast Anticancer Drug Screen. Data for the rad50 strain (AID 155);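 also: 0% = growth of vehicle-only cultures of the same strain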; conditions: S. cerevisiae rad50 strain growth inhibition; at 50.0 µM; active compounds read high
How it was run: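 Yeast carrying a defined DNA repair defect were exposed to test compounds, and growth was compared with vehicle-treated controls to give percent inhibition.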

[2] = NCI Yeast Anticancer Drug Screen. Data for the mec2-1 strain (AID 157); conditions: S. cerevisiae mec2-1 strain, at 50.0 µM, active compounds read high
How it was run: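 Compounds were applied to mec2-1 yeast cells. Their growth was then compared with that of vehicle-treated cultures to give growth inhibition.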

[3] = NCI Yeast Anticancer Drug Screen. Data for the sgs1 mgt1 strain (AID 161);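 also: 0% = growth of cultures given vehicle only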; conditions: S. cerevisiae sgs1 mgt1 strain, at 50.0 µM, active compounds read high
How it was run: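 Compounds are added to genetically altered yeast, and growth is compared with cultures given vehicle alone to give percent inhibition.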

[4] = NCI Yeast Anticancer Drug Screen. Data for the cln2 rad14 strain (AID 165);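 also: 0% = growth equal to vehicle treated cultures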; conditions: S. cerevisiae cln2 rad14 strain, at 50.0 µM, active compounds read high
How it was run: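 Strain: cln2 rad14 yeast, altered in cell cycle control and DNA damage repair. Read-out: growth inhibition vs vehicle.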

[5] = NCI Yeast Anticancer Drug Screen. Data for the bub3 strain (AID 167); conditions: S. cerevisiae bub3 mutant strain, at 50.0 µM, active compounds read high
How it was run: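 Compounds were applied to a genetically altered yeast strain carrying a cell-cycle control defect. Growth inhibition was scored against vehicle-treated controls.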

[6] = NCI Yeast Anticancer Drug Screen. Data for the mlh1 rad18 strain (AID 175); conditions: S. cerevisiae mlh1 rad18 strain growth inhibition; at 50.0 µM; active compounds read high
How it was run: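 A repair-deficient yeast strain is exposed to test compound, and growth is scored relative to vehicle-treated controls.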

Measured: growth inhibition

CC(CO)c1ccccc1 (configuration not stated)
inactive: [1] 8.15% | [2] 1.15% | [3] -13.9% | [4] -32.5% | [5] -13.4% | [6] -4%

O=C1c2cc(CCl)sc2C(=O)c2ccsc21
active: [1] 88.9% | [2] 89.3% | [3] 89.5% | [4] 89.8% | [5] 87.6% | [6] 83.2%

COC(=O)CCc1ccc(NC(=O)OC)cc1
inactive: [1] -1.4% | [2] 20.3% | [3] 10.9% | [4] 11.2% | [5] 14.8% | [6] -4.7%

Cc1ccnc(NC(=O)Nc2ccccc2Cl)c1
inactive: [1] 9.65% | [2] 8.15% | [3] 1.3% | [4] 3.15% | [5] 21% | [6] 12%

c1ccc2c(c1)oc1cc3c(cc12)n1nnnc1c1cccn31
inactive: [1] 9% | [2] -1.25% | [3] -3.45% | [4] 16.4% | [5] 4.6% | [6] -7.8%

O=C(Cc1n[nH]c(=S)nc1CC(=O)c1cccnc1)c1cccnc1
inactive: [1] 7.8% | [2] 12.2% | [3] 16.1% | [4] -1% | [5] 26.8% | [6] 2.7%

Cc1c[n+]2c(C)cccc2n1C
inactive: [1] 10.9% | [2] 27.9% | [3] 27.1% | [4] -26.2% | [5] -8.05% | [6] 3.65%

O=C(Nc1ccc(Cl)cc1Cl)C(=O)C(C(=O)c1ccncc1)C1OC(=O)c2ccccc21 (configuration not stated)
inactive: [1] -1% | [2] -38.3% | [3] -29.2% | [4] 23.4% | [5] 7.95% | [6] -0.4%

Cc1c2oc3c(C)ccc(C(=O)NCc4cccnc4)c3nc-2c(C(=O)NCc2cccnc2)c(N)c1=O
inactive: [1] 42.6% | [2] -0.85% | [3] -6.85% | [4] 7.55% | [5] 2.6% | [6] 13.1%

CCOC(=O)/C=C1\CCCC12OCCO2
inactive: [1] 29.2% | [2] -3.65% | [3] 3.1% | [4] 19.2% | [5] -5.75% | [6] -6.1%

CCN(CC)C(=O)Oc1cc(C(=O)N(CC)CC)c(OC(=O)N(CC)CC)cc1C(=O)N(CC)CC
inactive: [1] 5.1% | [2] 8.15% | [3] -1.6% | [4] -1.4% | [5] 1% | [6] 30.1%

O=C(CCC(=O)Nc1cc(Cl)ccc1Cl)CC(=O)c1ccc(Cl)cc1
inactive: [1] 14.1% | [2] 24.9% | [3] 10.4% | [4] 11% | [5] -1.65% | [6] -6.75%

O=C1NC2C1C1c3ccccc3C2C12CC2 (configuration not stated)
inactive: [1] -11.1% | [2] -7.95% | [3] -13.6% | [4] -11.8% | [5] 13.1% | [6] -1.85%

CSC(=S)Nc1nc2ccc(C)cc2s1
inactive: [1] 21.4% | [2] 0.4% | [3] -2.95% | [4] -15% | [5] 11.3% | [6] -14.8%

CC(O)(c1ccccc1)C1CC1 (configuration not stated)
inactive: [1] -1.55% | [2] -29.2% | [3] -16.7% | [4] -0.65% | [5] -16.1% | [6] -4.05%

CC1(O)CCC2CC1C2(C)CO (configuration not stated)
inactive: [1] 2% | [2] 7.45% | [3] -9.15% | [4] -28.4% | [5] -7.05% | [6] 3.1%

Cc1nc2c(sc(=S)n2-c2ccccc2)c2nc3ccccc3n12
inactive: [1] -9.35% | [2] -15.7% | [3] 7.7% | [4] -1.2% | [5] -2.55% | [6] -20.6%

O=C(O)CC12C3C4C5C3C1C5C42 (configuration not stated)
inactive: [1] 24.1% | [2] 17.1% | [3] 15.2% | [4] 8.5% | [5] 47.9% | [6] 26.6%

CSc1cc(Cl)c(C)cc1S(=O)(=O)NC(=O)NNc1ccccn1
inactive: [1] -4.3% | [2] -1.6% | [3] 8.15% | [4] -2.05% | [5] -1.5% | [6] 21%

COc1c(C)c2c(c(C)c1Cl)Oc1c(C=O)c(O)c(Cl)c(C)c1C(=O)O2
inactive: [1] 55% | [2] 25.4% | [3] 44.9% | [4] 23.6% | [5] 29.4% | [6] 54.4%

CC(CO)CCNc1ncnc2c1ncn2CCC(=O)OC(C)(C)C (configuration not stated)
inactive: [1] -27.6% | [2] 16.4% | [3] -21.6% | [4] -20.6% | [5] -1.85% | [6] -9.65%

CC(O)C(=O)N1CCCCC1 (configuration not stated)
inactive: [1] 13.7% | [2] 9.5% | [3] -3.95% | [4] -8.35% | [5] 10.6% | [6] -23.1%

C[CH2][GeH][CH2]C.C[CH2][Ge]([CH2]C)[CH2]C
active: [1] 95.2% | [2] 97% | [4] 96.5% | [5] 96% | [6] 94.8%
inactive: [3] 60.8%

COc1cc2c(c(C3(O)C(=O)N(C)c4ccccc43)c1OC)OCO2 (configuration not stated)
inactive: [1] 1.95% | [2] -12.4% | [3] 12.8% | [4] -53.1% | [5] -52.6% | [6] 4.9%

CCC(C)(C)c1ccc(OCCOC(C)=O)cc1
inactive: [1] 3.1% | [2] -11.8% | [3] 26.1% | [4] -13.7% | [5] 18.7% | [6] 23.1%

Cc1cc(N(CCO)CCO)c2ccc3cc4ccccc4cc3c2n1
inactive: [1] 38.5% | [2] 16.6% | [3] 9.35% | [4] 8.3% | [5] 18.3% | [6] 23.9%

O=c1c2nn3c(=O)n(-c4ccccc4)c(=O)c3nn2c(=O)n1-c1ccccc1
inactive: [1] -33% | [2] -10.6% | [3] -14.8% | [4] -5.8% | [5] -24.7% | [6] -3.05%

Cc1nc2sccc2c(=O)n1C
inactive: [1] -4.5% | [2] -3.6% | [3] -0.9% | [4] -4.1% | [5] 0.2% | [6] -4.35%

CCOC(=O)CCCN1CCC=C(C#N)C1
inactive: [1] 13% | [2] -2.2% | [3] 6.7% | [4] -7.7% | [5] 13% | [6] 7.85%

COc1ccc(Cl)cc1NC(=O)Nc1cccc(C(C)=O)c1
inactive: [1] -4.55% | [2] 16.6% | [3] 11.3% | [4] -13.3% | [5] 17.9% | [6] 31.4%

Nc1ccc(C(=O)O)c(N)c1
inactive: [1] -4.35% | [2] 1.45% | [3] -14.1% | [4] -40.3% | [5] -22.5% | [6] -1.1%

O=C1/C(=C/c2ccc(O)cc2)CCC1CNc1ccc(Cl)cc1 (configuration not stated)
inactive: [1] 14.8% | [2] 12.6% | [3] -2.6% | [4] 18.1% | [5] 5.55% | [6] 39.9%

Cc1nc2ccccc2c(=O)n1NC(=O)c1ccc([N+](=O)[O-])cc1
inactive: [1] -43.4% | [2] -26.4% | [3] -13.5% | [4] -21.4% | [5] -10.8% | [6] -19.1%

C=CC(OC(=O)/C=C/C)OC(=O)/C=C/C
inactive: [1] 16.9% | [2] 0.85% | [3] 6.8% | [4] 12.6% | [5] 20.1% | [6] 21.6%

Nc1nc(N)nc(-c2ccc([N+](=O)[O-])o2)n1
inactive: [1] 41.8% | [2] 10.8% | [3] 29.9% | [4] 20.8% | [5] 12.2% | [6] 41.6%

CCCNC(=S)NNC(N)=O
inactive: [1] 2.5% | [2] 7.35% | [3] -9.05% | [4] 6.15% | [5] -11.2% | [6] 12.2%

Nc1ncnc2c1sc(=S)n2-c1ccccc1
inactive: [1] -5.3% | [2] 4.55% | [3] 13% | [4] -1% | [5] -12.7% | [6] -10.9%

CCOC(=O)C(C)N1CCCCCC1 (configuration not stated)
inactive: [1] -28.8% | [2] -30.4% | [3] -17.8% | [4] -28.5% | [5] -8.25% | [6] -10.8%

O=C(NC1c2ccccc2Oc2ccccc21)OCCCCl
inactive: [1] -11.2% | [2] -3.1% | [3] 2.15% | [4] -7.05% | [5] 7.8% | [6] -5.1%

O=C(CN1C(=O)c2ccccc2C1=O)Oc1ccccc1
inactive: [1] 1.8% | [2] -7.4% | [3] 1.1% | [4] -9.05% | [5] 16.4% | [6] -5.45%

Cc1nc2c(=O)n(C)c(=O)n(C)c2nc1CCC(=O)O
inactive: [1] -16.1% | [2] -3.9% | [3] -1.4% | [4] -52.5% | [5] 5.2% | [6] -5.6%

COc1cc2c(cc1OC)C(c1ccccc1)ON(C)CC2 (configuration not stated)
inactive: [1] -4.15% | [2] -1.7% | [3] -3.35% | [4] -13.4% | [5] 1.45% | [6] 1.35%

— PubChem BioAssay (NCI)
